Among all 39,000 compounds or so, about 3,300 (8.5%) were called active. Shown is part of a subset that was picked to be rich in actives.

The assay concerns HepG2. The assay is described as follows: cytotoxicity call (relative viability < 0.9). As to conditions: 10 µM.
For the compound `C[C@@H]1CN([C@H](C)CO)C(=O)c2cc(NC(=O)c3ccccc3)ccc2O[C@@H](C)CCCCO[C@@H]1CN(C)Cc1ccncc1`, the cytotoxicity call is “inactive”. Next, `NC(Cc1cc(I)c(Oc2cc(I)c(O)c(I)c2)c(I)c1)C(=O)[O-].[Na+]` (stereo not given): “inactive”; `C[C@@H]1CN([C@@H](C)CO)C(=O)c2cccc(NC(=O)Nc3ccc(C(F)(F)F)cc3)c2O[C@@H]1CN(C)C(=O)Nc1ccccc1`: “inactive”.

In the case of `COc1ccc(CN(C)C[C@@H]2Oc3ccc(NS(=O)(=O)c4cn(C)cn4)cc3C(=O)N([C@H](C)CO)C[C@@H]2C)cc1`, the cytotoxicity call is “inactive”.

For `CC(C)(C)S(=O)N1Cc2cc(C(=O)NCc3ccc4c(c3)OCO4)nc(-c3cccc(-c4cccc(F)c4)c3)c2[C@@H]1CCO` (stereo not given in full), the cytotoxicity call was “active”. To `COc1cccc(O)c1O` belongs “active”; to `C[C@@H]1CN([C@H](C)CO)C(=O)c2cc(NC(=O)Nc3ccccc3)ccc2O[C@@H](C)CCCCO[C@H]1CN(C)Cc1ccc(Cl)c(Cl)c1`, “active”. As for `N=C(N=C(N)N)N1CCOCC1`, the cytotoxicity call was “inactive”. `COc1ccc(C(=O)Nc2ccc3c(c2)C(=O)N(C)[C@@H]2CC[C@@H](CC(=O)NCC4CC4)O[C@@H]2CO3)cc1`: the cytotoxicity call was “inactive”. For `Cc1ncc(CO)c(CO)c1O`, the cytotoxicity call was “inactive”. For `C[C@@H]1CN([C@H](C)CO)C(=O)Cc2cc(NC(=O)C3CCCCC3)ccc2O[C@H]1CN(C)Cc1ccc(Oc2ccccc2)cc1`, the cytotoxicity call is “inactive”. To `Cc1ccc(S(=O)(=O)N(C)C[C@@H]2Oc3cc(C#Cc4ccncc4)ccc3S(=O)(=O)N([C@@H](C)CO)C[C@@H]2C)cc1` belongs “active”; to `COCCOC(=O)N1C(=O)[C@@]2(c3cc(C#Cc4ccc(OC)cc4)ccc31)[C@H](C(=O)N1CCCCCCC1)[C@H]1C(=O)O[C@H](c3ccccc3)[C@H](c3ccccc3)N1[C@@H]2c1ccc(O)cc1`, “inactive”. Regarding `O=C(C[C@H]1CC[C@H]2[C@@H](COC[C@@H](O)CN2C(=O)c2ccc(F)cc2)O1)NCCCN1CCOCC1`, the cytotoxicity call was “inactive”. To `Cc1noc(C)c1S(=O)(=O)N(C)C[C@@H]1OCCCC[C@@H](C)Oc2ccc(NS(C)(=O)=O)cc2C(=O)N([C@H](C)CO)C[C@H]1C` belongs “inactive”. Next, `C[C@H](CO)N1C[C@H](C)[C@@H](CN(C)S(=O)(=O)c2ccc(Cl)cc2)OCc2cnnn2CCCC1=O`: “inactive”; `COc1ccc(S(=O)(=O)Nc2cccc3c2O[C@H](CN(C)Cc2ccc(Oc4ccccc4)cc2)[C@@H](C)CN([C@H](C)CO)C3=O)cc1`: “inactive”. To `Cc1ccc(S(=O)(=O)Nc2ccc3c(c2)C(=O)N([C@H](C)CO)C[C@@H](C)[C@H](CN(C)C(=O)Nc2ccccc2)OCCCC[C@@H](C)O3)cc1` belongs “inactive”. With `Cc1ncc(NC(=O)c2cccc(C(F)(F)F)c2)cc1-c1cnc(OC2CCOCC2)c(N2CCOCC2)c1`, the cytotoxicity call was “inactive”. To `C[C@@H]1CCCCO[C@H](CN(C)C(=O)Nc2ccc(C(F)(F)F)cc2)[C@@H](C)CN([C@H](C)CO)C(=O)c2cc(NC(=O)c3ccncc3)ccc2O1` belongs “inactive”; to `COc1cc(Nc2c(C#N)cnc3cc(OCCCN4CCN(C)CC4)c(OC)cc23)c(Cl)cc1Cl`, “active”. To `C[C@H]1CN([C@@H](C)CO)C(=O)c2cccc(NC(=O)c3nc4ccccc4s3)c2O[C@@H]1CN(C)S(C)(=O)=O` belongs “inactive”; to `CC(C)NC(=O)Nc1ccc2c(c1)C(=O)N([C@@H](C)CO)C[C@@H](C)[C@@H](CN(C)Cc1ccc(C(F)(F)F)cc1)OCCCC[C@@H](C)O2`, “active”; to `C[C@@H]1CN([C@@H](C)CO)C(=O)c2cc(C#CCc3ccccc3)cnc2O[C@H]1CN(C)CC1CCOCC1`, “inactive”.

Take `C[C@H]1CN([C@@H](C)CO)C(=O)c2cc(NS(C)(=O)=O)ccc2O[C@H]1CN(C)S(=O)(=O)c1ccc(Cl)cc1`: the cytotoxicity call was “inactive”. Next, `C[C@@H]1CCCCO[C@@H](CN(C)Cc2ccccc2)[C@@H](C)CN([C@@H](C)CO)C(=O)c2cc(NC(=O)NC3CCCCC3)ccc2O1`: “active”.

Turning to `C[C@@H]1CN([C@H](C)CO)C(=O)c2cccc(NC(=O)C3CCOCC3)c2O[C@@H]1CN(C)Cc1ccc(C(=O)O)cc1`, the cytotoxicity call is “inactive”. To `COc1ccc(S(=O)(=O)Nc2ccc3c(c2)C(=O)N([C@H](C)CO)C[C@@H](C)[C@H](CN(C)C(=O)NC2CCCCC2)OCCCC[C@H](C)O3)cc1` belongs “inactive”; to `COc1ccc(S(=O)(=O)Nc2ccc3c(c2)CC(=O)N([C@H](C)CO)C[C@@H](C)[C@@H](CN(C)Cc2ccc(Cl)c(Cl)c2)O3)cc1`, “active”; to `C[C@@H]1CCCCO[C@H](CN(C)Cc2ccc(C(F)(F)F)cc2)[C@H](C)CN([C@@H](C)CO)C(=O)c2cc(NC(=O)Nc3ccc4c(c3)OCO4)ccc2O1`, “active”. As for `C[C@@H]1CN([C@@H](C)CO)C(=O)c2cc(NC(=O)Cn3cnnn3)ccc2O[C@@H]1CN(C)C(=O)Nc1cccc2ccccc12`, the cytotoxicity call was “inactive”. On to `C[C@H]1CN([C@@H](C)CO)C(=O)Cc2cc(NC(=O)Nc3ccccc3)ccc2O[C@H]1CN(C)Cc1ccc(C(F)(F)F)cc1`, for which the cytotoxicity call was “active”. Next, `Cc1noc(C)c1S(=O)(=O)N(C)C[C@H]1Oc2ccc(NC(=O)CCN3CCOCC3)cc2CC(=O)N([C@@H](C)CO)C[C@H]1C`: “inactive”; `Cc1cc(C)c2ccc(Cl)nc2n1`: “inactive”. To `OCc1cn(-c2ccccc2)nn1` belongs “inactive”; to `CCc1nnc(SCC(=O)OC)[nH]1`, “inactive”; to `Cn1cnc(S(=O)(=O)N[C@H]2CC[C@H](CC(=O)NCC3CC3)O[C@@H]2CO)c1`, “inactive”. Next, `O=C(c1ccncc1)N1C[C@H]2[C@@H](c3ccccc31)[C@H](CO)N2C(=O)CN1CCOCC1`: “inactive”; `COc1ccc(S(=O)(=O)N(C)C[C@@H]2OCCCC[C@H](C)Oc3ccc(NC(=O)Nc4ccc(F)cc4)cc3C(=O)N([C@H](C)CO)C[C@@H]2C)cc1`: “inactive”. As to `CNC[C@@H]1OCCCC[C@@H](C)Oc2ccc(NC(=O)CCCN(C)C)cc2C(=O)N([C@H](C)CO)C[C@H]1C`, the cytotoxicity call is “inactive”. Next, `Cc1ccc(S(=O)(=O)N(C)C[C@H]2Oc3ccc(NS(=O)(=O)c4cccs4)cc3C(=O)N([C@H](C)CO)C[C@H]2C)cc1`: “inactive”; `Cc1ccc(S(=O)(=O)N(C)C[C@H]2Oc3cc(C#Cc4ccncc4)ccc3S(=O)(=O)N([C@H](C)CO)C[C@@H]2C)cc1`: “active”.

Values taken from the antibiotic and cytotoxicity screens of Wong et al. (2023).
